Reference: ChEMBL document CHEMBL3988442, “University of Dundee, Small-Polar-MMV Screening Library” (2021)
Among all 48,000 compounds or so, about 13,000 (27%) showed an effect of 50% or more. This is one part of the list.

System: Wolbachia pipientis
Assay: Anti-Wolbachia Cell-Based Screen
Type: functional
Design: scale not given: in the data most compounds retested in dose-response had high values
Details: 5 µM

Compound	Percent Effect
CC(=O)NCC1CCN(CC2CCOc3ccccc3C2)CC1 (centres undefined)	6.943%
CCCN1CCC(CC(=O)N2CCC(C(O)c3nccn3C)CC2)CC1 (centres undefined)	109.9%
Cc1csc(Nc2nccnc2C2CCCN2CC(N)=O)n1 (centres undefined)	113.4%
COCc1cc(O)nc(C2CCCN(Cc3cccc(OC)c3)C2)n1 (centres undefined)	123.8%
Cc1nc2ccc(S(=O)(=O)Nc3c(C)nn(CC(=O)O)c3C)cc2s1	96.05%
CCN(Cc1ccncc1)C1CCCN(C/C=C/c2ccc(F)cc2)C1 (centres undefined)	3.422%
CC(C)(C)c1noc(CN2CCN(C(=O)c3ccco3)CC2)n1	-32.87%
COC(=O)CCCC(=O)N1CCCCC1c1ccc(F)cc1 (centres undefined)	-3.374%
CC(=O)N1CCN(c2ccccc2CNc2ccc3[nH]ncc3c2)CC1	-1.242%
CC(NCCn1cccn1)c1ccccc1F (centres undefined)	17.82%
Cc1ccc(S(=O)(=O)N(C)CC(C)O)c(F)c1 (centres undefined)	4.809%
CN(C)C(=O)N1CCn2cc(CNC(=O)CC3CC3)nc2C1	-12.44%
CC(C)c1cc(N2CCC(C(C)N3CCCC3)CC2)n2nccc2n1 (centres undefined)	-4.218%
CN(CC(=O)N(C)C1CCCCC1)Cc1nc2c(cnn2C)c(=O)[nH]1	2.622%
O=C(Nc1nnc(C2CC2)s1)NC1CCN(Cc2ccccc2)C1 (centres undefined)	-1.377%
Cl.FC(F)Oc1ccc(CNCc2cc(Cl)c3c(c2)OCO3)cc1	-3.122%
CCS(=O)(=O)CC(=O)NC(c1ccccc1)C1CCCC1 (centres undefined)	90.5%
CN1CCN(C2CCN(c3cnc4ccccc4n3)CC2)C1=O	19.91%
CC(NCc1cccc(S(=O)(=O)N(C)C)c1)c1ccccn1 (centres undefined)	-1.385%
CSc1ccc(C(C)NC(=O)c2cc(C)on2)cc1 (centres undefined)	-17.95%
Cn1ncc2c(NCCCOc3cccnc3)nc(C3CCCC3)nc21	15.74%
CC(Cc1ccsc1)NC(=O)c1cc(N2CCNC2=O)ccc1F (centres undefined)	-0.338%
Cc1nc2c(c(=O)[nH]1)CCN(Cc1ccc3c(c1)CCCN3C)C2	94.44%
CCS(=O)(=O)c1ccc2oc([C@H]3CCN(Cc4ccncc4)C3)nc2c1	-3.63%
Cc1nc(COC(=O)c2cccnc2C)no1	111.5%

Compound	Percent Effect
O=S1(=O)NCC2(CCN(c3ncc(F)cn3)CC2)COc2ccccc21	-10.54%
COc1cc(C)cc(C(C(=O)O)N(C)Cc2ccncc2C)c1OC (centres undefined)	4.518%
CC(C)[C@@H](C)NC(=O)N1CCn2nc(C(=O)NCCN(C)C)cc2C1	-12.94%
Cc1cc(CNC2CCCN(c3cccnn3)C2)no1 (centres undefined)	3.501%
O=C(O)C(F)(F)F.O=S(=O)(c1cccs1)N1CC[C@@H](O)[C@@H]1Cc1ccncc1	6.31%
Cc1c(CN2CCCC(C(=O)CCc3ccccc3)C2)cc(C#N)n1C (centres undefined)	16.56%
Clc1cc(NCc2ncc[nH]2)nc2[nH]ccc12	61.99%
Cc1nnc([C@@H]2C[C@H]3CN(C(=O)C4CC4)C[C@H]3O2)[nH]1	-12.1%
Clc1cc(NCc2nccs2)nc2[nH]ccc12	109.6%
CC(C)c1cc(CN(C)C(=O)CN2CCNC2=O)no1	133%
Cc1ccc(OCCNC(=O)C2CCOCC2)c(C)c1	-7.551%
CCc1nccn1C1CCCN(C(=O)c2cnc[nH]2)C1 (centres undefined)	2.73%
CN(C)Cc1cc(=O)n2c(n1)CN(C(=O)Cc1ccsc1)CCC2.O=C(O)C(F)(F)F	-8.762%
CCCNC(=O)CNc1cc(C(=O)N2CCSCC2)ccc1C	-10.89%
CN1CCC(CNC(=O)c2cccc(NC(N)=O)c2)c2ccccc21 (centres undefined)	-10.01%
Cc1cc(C)n(CC(=O)N2CCCCC2CCN2CCCC2=O)c(=O)n1 (centres undefined)	117.3%
NCc1cc(NCC(c2ccccn2)N2CCOCC2)ncn1 (centres undefined)	-3.716%
COc1ccc(NC(=O)NCC(O)c2ccccc2F)c(OC)c1 (centres undefined)	84.27%
Cc1ccc(N2C[C@H](C)[C@]3(CCN(c4cccnc4)C3=O)C2)nn1.O=C(O)C(F)(F)F.O=C(O)C(F)(F)F	82.56%
CS(=O)(=O)c1ccc(CNC[C@H]2COCc3nc4ccccc4n32)cc1	-0.06058%
Cc1cc(C(=O)N2CCCCC2C)ccc1NC(=O)N1CCOCC1 (centres undefined)	99.93%
COc1ccc(C(=O)N2CCCCC2c2nc(C)cs2)nn1 (centres undefined)	-5.655%
Cc1nc(C)n(CC2CCCN2c2ccnc(-c3ccccc3)n2)n1 (centres undefined)	6.693%
CNC(=O)C1(N2CCC[C@H]2C(=O)NC2CC2)CCCCC1.Cl	-3.847%
Cc1ncsc1CN1CCn2c(COc3cccnc3)cnc2C1C.O=C(O)C(F)(F)F.O=C(O)C(F)(F)F (centres undefined)	-6.197%

Compound	Percent Effect
O=C1CCN(C(=O)CCc2ccc(Cl)cc2Cl)CCN1	106.4%
COc1c(C2CCCN2Cc2nccn2C)c(C)nn1C (centres undefined)	8.453%
CC(=O)c1ccccc1-c1cc(C(=O)O)cc(S(=O)(=O)NC(C)C)c1	0.5422%
OCC(O)CN1CCc2onc(-c3ccc(C(F)(F)F)cc3)c2C1 (centres undefined)	-7.135%
CC(C)C(=O)NC(Cc1cc(N(C)C)nc(C2CC2)n1)c1ccccc1 (centres undefined)	86.08%
Cc1nc(C)n(CC2CCCCN2c2ccnc(-c3ccccc3)n2)n1 (centres undefined)	-2.922%
O=C(NCCCO)Nc1cccc(Cl)c1F	-20.85%
CNC(=O)[C@@H]1C[C@@H](N)CN1c1nc(N2CCCC2)nc(C)c1C	2.441%
CCN(C(c1cccnc1)c1ccc2c(c1)CCC2)S(C)(=O)=O (centres undefined)	-0.855%
COCCO[C@@H]1CCN(Cc2csc(C)n2)[C@H]1Cc1ccccc1.O=C(O)C(F)(F)F	-4.722%
COc1cccc(C2CCN2C(=O)c2cc(C(C)C)on2)c1 (centres undefined)	21.92%
CCNc1ncc(C(=O)NCc2csc(-c3cnccn3)n2)cn1	-2.125%
O=C(Cn1cc(I)cn1)N1CCNC1=O	104.2%
COc1ccc(-n2cnc(Cl)c2CO)cc1	99.78%
Cc1cnn(C2CCCN(C(=O)c3cn(-c4ccccc4)nn3)C2)c1 (centres undefined)	117.4%
CC(CNC(=O)NCc1ccsc1)CC1(C)OCCO1 (centres undefined)	-12.21%
c1ccc2cc(OCCN3CCOC(Cn4cncn4)C3)ccc2c1 (centres undefined)	0.3629%
CCc1nnc2n1CCN(C(=O)c1cc3cc(F)ccc3[nH]1)C2	1.688%
CC(c1nc(C2CC2)no1)N1CCC(NS(=O)(=O)c2cccs2)CC1 (centres undefined)	7.931%
C[S+]([O-])c1nncn1CC(=O)c1ccc(Br)cc1 (centres undefined)	-5.183%
CCN1CCN(c2ccc(C(=O)NC(C)CCOC)cc2)CC1 (centres undefined)	-9.084%
Cc1cc(F)ccc1N1CCCC(NC(=O)CCCn2ccnc2)C1 (centres undefined)	114.8%
CC(CO)NC(=O)Nc1ccc(COC2CCCC2)cc1 (centres undefined)	8.692%
COc1ccc(CNC(=O)c2ccc(Br)cn2)cc1	-6.814%
CN1CCCC2(CCN(C(=O)CCn3cncn3)C2)C1=O (centres undefined)	-41.8%

Compound	Percent Effect
CNS(=O)(=O)c1cccc(C(C)NCc2ccccc2OC)c1 (centres undefined)	-4.064%
CC(=O)N1CCCC1c1nccnc1Nc1ncccn1 (centres undefined)	114.6%
COc1ccc(CN2CCCC3(CC2)CNC(=O)O3)cc1OC (centres undefined)	1.159%
c1cnnc(N2CCCC2CNc2ncnc3c2CCC3)c1 (centres undefined)	2.71%
Cc1ccnc(NCCNC(=O)c2ccccc2NCC(=O)O)c1	-16.08%
CC(C)(C)Oc1ccc(C(=O)N2CCOCC2c2ncon2)cc1 (centres undefined)	0.1698%
COc1ccc2nc(C3CC3)cc(C(=O)NCC(=O)N(C)C)c2c1	-4.105%
O=C(CN1CCCCCCC1=O)NCc1ccccn1	8.013%
N[C@H]1CN(C(=O)c2cnc3cc(Cl)ccc3c2O)C[C@@H]1C1CC1	6.977%
CCC(O)CN1CCN(C(=O)c2ccn(-c3cccc(F)c3)n2)CC1 (centres undefined)	-17.79%
O=C(O)C(F)(F)F.O=C(O)C(F)(F)F.c1cc(CN2CCCC3(COCCN(Cc4c[nH]nn4)C3)C2)cs1 (centres undefined)	-3.228%
CN(C)Cc1cnc(C2CCN(C(=O)c3ccccc3F)C2)[nH]1.Cl (centres undefined)	151.5%
Cn1cc(CN2C[C@@H]3COC[C@]3(CNC(=O)c3ccco3)C2)cn1.O=C(O)C(F)(F)F	-7.864%
CCn1nc(C)cc1C(=O)NCc1nc(C)cc(C)n1	-9.292%
CC(C)c1n[nH]c(C(=O)Nc2cc[nH]n2)c1Br	-7.047%
CN(Cc1cnn(C)c1)C(=O)NC1CCC(O)CC1 (centres undefined)	16.63%
COc1ncccc1C(=O)N1CCn2c(COCC3CC3)cnc2C1C (centres undefined)	-2.491%
CSc1ccccc1NC(=O)CCN1CCC(C(=O)N(C)C)CC1	8.025%
CN1CCC(N(C)CCC(=O)N2CCC(OCc3ccccc3)CC2)C1 (centres undefined)	-15.08%
COc1ccc2c(C(=O)N(C)C)cc(-c3cnc(N)nc3)nc2c1	-11.66%
CN(C)C(=O)N1CC2(CCN(S(C)(=O)=O)CC2)c2ccccc21	1.836%
Clc1ccc(C2(NCc3noc(C4CC4)n3)CCOCC2)cc1	-0.4021%
COc1ccc2nc(NC(=O)c3c(C(=O)O)cnn3C)sc2c1	107.5%
Cc1nn(C)c(C)c1C1CCCN1C(=O)CCCn1cccn1 (centres undefined)	12.2%
